A selection: hits, their analogues and other compounds. The true share with any hit is near 1.9%.
PfHsp40 yeast = restores yeast growth despite PfHsp40 toxicity; S. cerevisiae expressing PfHsp40, growth rescue, ATP luminescence; 0.68% of 340,000 active; AID 504582; growth rescue, % at 12.5 µM; in the data active = growth rescue above about 28%, passing the limit was not always enough; inconclusive = no clear call, values can overlap the other calls;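 note: yeast W303a lacking pdr1 and pdr3 grown in galactose medium; growth measured after three days at 30 °C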
SSB-PriA inh = blocks PriA binding to SSB C-terminal tail | AlphaScreen SSBct-PriA binding, biotinylated peptide | inhibition, % at 33 µM | 0.6% of 430,000 active | AID 1272365; in the data active = inhibition mostly above about 37%, no sharp cut-off; inactive = mostly below about 20%;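 note: plate controls were negative control peptide for no effect and reference peptide for full effect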
RecA intein inh = Mtb RecA intein splicing inhibition. P9WHJ3. cell-free RecA intein splicing, fluorescence. inhibition, % (no concentration beside the values). 0.75% of 290,000 active. AID 2221; in the data active = inhibition above about 30%; inconclusive = no clear call, values can overlap the other calls;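 note: 0% = vehicle wells and 100% = reference inhibitor control wells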
Target sequence (P9WHJ3 whole entry, looked up): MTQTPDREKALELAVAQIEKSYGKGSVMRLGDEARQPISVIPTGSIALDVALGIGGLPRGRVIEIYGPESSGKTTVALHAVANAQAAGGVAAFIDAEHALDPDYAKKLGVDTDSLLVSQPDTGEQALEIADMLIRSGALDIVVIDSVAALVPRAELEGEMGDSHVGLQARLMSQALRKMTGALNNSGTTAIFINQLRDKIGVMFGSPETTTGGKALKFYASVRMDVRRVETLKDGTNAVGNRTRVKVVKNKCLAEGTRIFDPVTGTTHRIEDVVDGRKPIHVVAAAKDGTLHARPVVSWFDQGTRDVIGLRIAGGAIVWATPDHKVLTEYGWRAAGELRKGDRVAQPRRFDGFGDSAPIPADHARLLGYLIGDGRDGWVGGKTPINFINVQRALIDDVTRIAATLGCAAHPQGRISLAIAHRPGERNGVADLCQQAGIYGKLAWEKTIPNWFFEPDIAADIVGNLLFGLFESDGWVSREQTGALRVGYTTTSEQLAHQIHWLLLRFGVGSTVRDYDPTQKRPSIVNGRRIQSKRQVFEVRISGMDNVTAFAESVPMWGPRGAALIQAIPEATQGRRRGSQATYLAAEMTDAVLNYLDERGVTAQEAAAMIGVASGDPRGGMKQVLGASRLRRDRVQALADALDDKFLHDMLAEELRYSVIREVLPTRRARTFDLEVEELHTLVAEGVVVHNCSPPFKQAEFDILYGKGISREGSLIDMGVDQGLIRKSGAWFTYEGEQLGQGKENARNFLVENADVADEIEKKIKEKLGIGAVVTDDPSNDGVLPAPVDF
PrP UTR inh = suppresses PrP 5' UTR mRNA reporter expression; cell-based PrP 5' UTR mRNA reporter, plate reader; inhibition, % (concentration not given with the values); 0.35% of 340,000 active; AID 488862; in the data active = inhibition above about 52%; note: 0 = median of the neutral control wells
BJeLR lethal = kills HRASV12-expressing BJeLR cells | BJeLR (HRASV12) viability, CellTiter-Glo ATP luminescence, 48 h | inhibition, % (no concentration beside the values) | 0.17% of 300,000 active; in the data active = inhibition above about 50%; inconclusive = no clear call, values can overlap the other calls
PrPC surface inh = reduces human prion protein on the cell surface | P04156 | cell surface PrPC, TR-FRET read-out | inhibition, % at 13.8 µM | 0.43% of 370,000 active; in the data active = inhibition above about 24%; note: 0% = median of the test wells and 100% = reference compound wells
Starred values were filed as active, the others as inactive; i = inactive; ? = inconclusive; nt = no result shown; ! = not confirmed by another sample.

SMILES	PfHsp40 yeast	SSB-PriA inh	RecA intein inh	PrP UTR inh	BJeLR lethal	PrPC surface inh
O=C(NN=Cc1cccc([N+](=O)[O-])c1)c1cc(-c2cccnc2)nc2ccccc12	0	-10	nt	-2	nt	1
Cc1ccc(/C(N)=N/OC(=O)N2c3ccccc3Sc3ccccc32)cc1	0	nt	12	-36	-6	-5
CSc1ccc(S(=O)(=O)NC2CCCCCC2)cc1	67*	-19	7	-50	-12	7
Cc1ccc2nsnc2c1NS(=O)(=O)c1c(C)ccc2nsnc12	-1	9	36*	-20	0	-11
O=C(c1ccccc1Cl)c1cc(Cl)ccc1NC(=O)c1cnc2n(c1=O)CCS2	nt	-14	nt	nt	nt	nt
COC(=O)C1C2c3ccccc3C(c3ccccc32)C1(C)C(=O)OC (stereo not drawn)	35*	-16	nt	0	nt	-7
COc1ccc2nc(Nc3nc(CSc4nc5ccccc5[nH]4)cc(=O)[nH]3)nc(C)c2c1	-1	-8	0	-6	8	7
C/C(=C/CCC(C)[C@H]1CC[C@@]2(C)C3=C(CC[C@]12C)[C@@]1(C)CCC(=O)C(C)(C)[C@@H]1CC3)C(=O)O (stereo partly drawn)	-1	8	42*	-5	-1	-2
CCN1CCN(c2oc(COc3ccc(-c4ccccc4)cc3)nc2C#N)CC1	1	41*	8	-18	-1	1
Cc1noc(C)c1C(=O)NC1CC2CCC(C1)N2S(C)(=O)=O (stereo not drawn)	nt	-11	nt	nt	nt	nt
N#CCCN1CCCc2cc(N=Nc3ccc(C(F)(F)F)cc3)ccc21	0	45*	12	-75	-8	9
COC(=O)c1cnc(NNS(=O)(=O)c2ccc(Cl)cc2)nc1C(F)(F)F	-2	-5	-3	-26	-3	1
Cc1cc(N=Nc2ccc(Cl)cc2)cc(CN2CCOCC2)c1O	4	49*	4	11	-6	-6
c1ccc2c(CNc3ccc(CNc4ncn[nH]4)cc3)cccc2c1	1	40*	3	-9	5	9
CC(C)(O)C#Cc1ccc(CN2CCN(Cc3ccccc3)C(CCO)C2)s1 (stereo not drawn)	0	-3	-1	-5	-1	2
COc1cc(NN=Cc2ccccc2O)ncn1	nt	84	nt	nt	nt	nt
COc1ccc(-n2ncc(S(=O)(=O)c3ccccc3)c2-c2ccc(Cl)cc2)cc1	1	-7	8	-17	4	6
COc1ccc(CCC(=O)N2C3CCC2COC3)cc1	nt	-10	nt	nt	nt	nt
Cc1[nH][nH]c(=O)c1C(c1ccc(-c2cccc(Cl)c2)o1)c1c(C)[nH][nH]c1=O	-1	-1	97*	-9	5	nt
COC(=O)/C(=C1/Oc2cc(C)oc(=O)c2S1)C(F)(F)F	-1	-3	44*	0	12	-5
C=CCn1nc([N+](=O)[O-])nc1Sc1cccc2cccnc12	4	102*	2	-19	-6	nt
COc1ccc(-c2nc3ccccc3n2CCOc2ccccc2)cc1OC	nt	1	nt	nt	nt	nt
O=C(COc1ccc(F)cc1)Nc1nc(-c2ccccn2)cs1	1	58*	0	-16	-10	0
c1ccc(-c2csc(Nc3ccccn3)n2)cc1	6	-6	nt	-52	4	-10
COC(=O)c1ccc(S(=O)(=O)N2CCCC(c3nnc(-c4ccsc4)o3)C2)cc1 (stereo not drawn)	nt	-11	nt	nt	nt	nt
SMILES	PfHsp40 yeast	SSB-PriA inh	RecA intein inh	PrP UTR inh	BJeLR lethal	PrPC surface inh
Brc1ccc(-c2cn3nc(-c4ccc(Br)cc4)n4c3c2CCCC4)cc1	nt	-1	nt	nt	nt	nt
Cc1sc2ncnc(N/N=C/c3ccccc3O)c2c1C	-1	nt	-5	41	81*	-1
CCCCCOc1ccc(OC(=O)c2ccncc2)cc1	74*	4	0	-29	0	-9
O=C(Cc1ccccc1Cl)NCCn1ccnc1-c1ncccn1	nt	1	nt	nt	nt	nt
CCOC(=O)c1sc(=S)n(-c2ccccc2Cl)c1C	2	-3	-5	0	-11	-3
O=C1CNC(=S)N1CCN1CCOCC1	nt	2	nt	nt	nt	nt
O=C(CCCN1C(=O)/C(=C\c2cccs2)SC1=S)Nc1ccc(O)cc1C(=O)O	0	-3	32*	-24	-11	-8
O=C(Cc1c[nH]c2ccccc12)NCC#CCOc1ccc2c(c1)OCO2	nt	-14	nt	nt	nt	nt
O=C(O)[C@@H](c1ccccc1)N1Cc2ccccc2C1=O	-2	-5	32*	-1	4	-3
O=C(Oc1c(CN2CCOCC2)cc(Cl)c2cccnc12)c1ccco1	nt	101*	nt	nt	nt	nt
O=C(/C=C/c1ccccc1)c1cc(Br)ccc(=O)c1O	332*	-3	1	-28	24	-19
CCN(Cc1ccccc1)c1ccc(C=NN2CCOCC2)cc1	nt	47*	nt	nt	nt	nt
CCc1c(C)nc(SCC(=O)Nc2ccc(Br)cc2)[nH]c1=O	-1	101*	1	15	2	1
COC(=O)Nc1nn(-c2ccc(OC)cc2)c(=O)c(C#N)c1C	0	-3	40*	-9	19	-67
CC(=O)c1ccc(Nc2ncnc3ccc(Br)cc23)cc1	nt	nt	nt	nt	nt	6
CC(c1nnnn1C(C)(C)C)N(Cc1cccnc1)Cc1ccccc1Cl (stereo not drawn)	-2	-22	3	-22	-9	9
Cc1ccc(N2C(=O)c3cccc4c(N5CCN(C)CC5)ccc(c34)C2=O)c2cccnc12	nt	-14	i	nt	1	nt
CCOC(=O)c1c(CCl)nc2ccccc2c1-c1ccccc1	0	-5	41*	-11	2	-11
Cc1cccnc1Sc1c([N+](=O)[O-])ncn1C	-1	-8	nt	-39	0	-9
Cc1ccc(NC(=S)NNC(=O)c2ccc(N3CCOCC3)c([N+](=O)[O-])c2)cc1Cl	14	38*	6	-27	6	-8
COc1ccc(-c2nnc3ccc(OCCNC(=O)C(C)(C)C)nn23)cc1OC	nt	-5	nt	nt	nt	nt
CCOc1cccc2cc(C(=O)Nc3nnc(-c4cccc(C)c4)o3)oc12	nt	-1	nt	nt	nt	nt
Cn1cnnc1SCCNC(=O)C1(c2ccccc2)CCOCC1	nt	-12	nt	nt	nt	nt
CC(=O)Nc1cccc(OCc2ccc(F)cc2)c1	70*	-5	0	-31	-6	-1
COC1(NC(=O)c2ccccc2)C(C)=CC(=O)C=C1C	-1	-20	-2	-19	0	-6
SMILES	PfHsp40 yeast	SSB-PriA inh	RecA intein inh	PrP UTR inh	BJeLR lethal	PrPC surface inh
CCCCCc1cc(O)c2c(C)cc(=O)oc2c1	56*	-9	0	-23	8	-1
O=C(N/N=C/c1cccnc1)c1ccc(NC(=O)C(c2ccccc2)c2ccccc2)cc1	-2	nt	-4	4	106*	13
Cc1ccnc(NC(c2ccccc2)c2ccc3cccnc3c2O)c1 (stereo not drawn)	154*	-4	nt	-8	nt	7
CC(=O)Oc1cc2c(cc1Cl)C1(CC(c3ccccc3Cl)O2)CC(C)(C)NC(=S)N1 (stereo not drawn)	18	26	45*	-11	-1	-2
CC(=O)NC1C(=O)N(CCN2CCOCC2)c2ccc(Cl)cc21 (stereo not drawn)	-3	-9	46*	-5	-2	0
Cc1cc([N+](=O)[O-])ccc1-c1ccc(C2Nc3ccccc3C(=O)N2O)o1 (stereo not drawn)	168*	14	nt	1	1	-4
COc1ccc(C(NC(=O)CC(C)C)c2c(O)ccc3ccccc23)cc1 (stereo not drawn)	33*	8	-3	6	4	2
CC(=O)Nc1ccc(SCC(=O)Nc2cccc(C(F)(F)F)c2)nn1	nt	-7	nt	nt	nt	nt
Cc1ccc(-n2nnnc2SCC(=O)N2CCc3ccccc3C2)c(C)c1	71*	-13	8	nt	6	6
O=C(CSc1cccc[n+]1[O-])c1cc(Cl)ccc1Cl	80*	-3	-1	-45	3	0
Cc1cc(C=O)c(C)n1-c1ccc(Oc2ccc([N+](=O)[O-])cn2)cc1	-1	-10	-3	-3	6	-1
COc1ccc(OC)c(S(=O)(=O)N2CCN(c3cnccn3)CC2)c1	nt	-21	nt	nt	nt	nt
Cc1nc(SCC(=O)N2CCOCC2)c2c(C)c(C)sc2n1	2	-3	-1	-9	7	5
O=C(O)c1cccc2c1NC(C(=O)O)C1CC(Sc3ccccc3[N+](=O)[O-])C(Cl)C21 (stereo not drawn)	55*	38	nt	-30	nt	-14
